From PubChem BioAssay (Tox21) come the findings set out here.

Calls of active or inactive are those of the source. Calls follow the shape of the dose curve; as a rule, active = well fitted curve in the direction sought with a large enough effect in the repeat runs; inconclusive = weak or mixed curves; inactive = flat fitted curve, though single readings scatter.

The assay is described as follows: qHTS assay to test for compound auto fluorescence at 590 nm (red) in HEK293 cells (AID 720679). The note with it: red autofluorescence 540/590 nm; series mostly up to 91.3 µM. The text has this:
National Center for Advancing Translational Sciences [NCATS]
NIH Chemical Genomics Center [NCGC]
U.S. Environmental Protection Agency [EPA]
National Institutes of Environmental Health Sciences [NIEHS]
National Toxicology Program [NTP]
U.S. Food and Drug Administration [FDA]
Compound auto fluorescence often interferes with screening of the compound library against various biological targets and signaling pathways. Some of these compounds may have fluorophoric properties. Such properties may interfere with the assay outputs resulting in false positives and/or negatives. To decrease such complications and ensure the compound activities are relevant in terms of biological response, the Tox21 10K compound library was screened for auto fluorescence.
From the fluorophores used as reporter signals in our screening assays, the auto fluorescence equivalencies of compounds against three fluorophores have been evaluated: Triamterene, Fluorescein and Rose Bengal sodium for blue, green and red fluorescence, respectively. The fluorescence intensities were measured using Excitation/Emission wavelengths at 405/460nm, 485/535nm and 540/590nm for blue, green and red labels, respectively. This assay includes the red fluorescence data.
Tox21 Assay Protocol Summary:
2,000 HEK293 cells in 5 uL of culture medium containing 10% dialyzed FBS per well were dispensed into black wall/clear bottom 1536-well plates using a Multidrop Combi Dispenser (Thermo Scientific). The assay plates were incubated for 4-5 hr at 37C to allow cell attachment to the well bottom, followed by the transfer of 23 nL compound or DMSO vehicle by a pintool work station (Kalypsys, San Diego, CA). After the assay plates were incubated overnight at 37C and 5% CO2, fluorescence intensities in the assay plates were measured by an Envision (PerkinElmer, Shelton, CT) plate reader using three labels for measuring blue, green and red fluorescence at […] 460, 535 and 590nm respectively.
On the technique in general: Quantitative high-throughput screening tests each substance at several concentrations.
Regarding `CCOC(=O)CC(SP(=O)(OC)OC)C(=O)OCC` (stereo not given), the outcome was inactive. Turning to `Cc1cc(O)ccc1Cl`, the molecule was called inactive. Next, `Cc1ccccc1N`: “inactive”; `CC[N+](=O)[O-]`: “inactive”; `CC12CC1(C)C(=O)N(c1cc(Cl)cc(Cl)c1)C2=O` (stereo not given): “inactive”.

Consider `CN(C)NC(=O)CCC(=O)O`, for which the molecule was called inactive.

Consider `CNc1cnn(-c2cccc(C(F)(F)F)c2)c(=O)c1Cl`, for which the molecule was called inactive. As for `Cc1cccc(C)c1N`, the result was inactive. Next, `CCCCC(CC)C(=O)Cl` (stereo not given): “inactive”; `Cc1ccc(N=C=O)cc1N=C=O`: “inactive”. On to `C=CC(=O)OCCCCCC(C)C`, for which the call was inactive. Next, `CNCC(O)c1ccc(O)cc1` (stereo not given): “inactive”.

`Cl/C=C/Cl`: the outcome was inactive. For `CSc1nnc(C(C)(C)C)c(=O)n1N`, the molecule was classed as inactive.

Regarding `CC(=O)C1CCOC1=O` (stereo not given), the call was inactive. Regarding `CNC(=O)O/N=C(\SC)C(=O)N(C)C`, the molecule was called inactive. In the case of `O=C/C=C/c1ccccc1` it was “inactive”; in that of `CN(C)C(=O)C(c1ccccc1)c1ccccc1`, “inactive”. Next, `Cc1cccc(C)c1NC(=O)CN1CCCC1=O`: “inactive”; `Oc1c(Br)cc(Br)cc1Br`: “inactive”; `O=C(O)C(Br)Br`: “inactive”. In the case of `NNc1ccccc1` it was “inactive”; in that of `Nc1ccc(N)cc1`, “inactive”. For the molecule `O=P1(NCCCl)OCCCN1CCCl` (stereo not given), the call was inactive. On to `C=CC#N`, for which the molecule was called inactive. In the case of `ClC(Cl)c1ccccc1` it was “inactive”; in that of `C=C(C)C(=O)OCC(CC)CCCC` (stereo not given), “inactive”; in that of `O=[N+]([O-])c1ccc(Cl)c(Cl)c1`, “inactive”. As to `[N-]=[N+]=CC(=O)OC[C@H](N)C(=O)O`, the call was inactive. As for `Cc1ccc(O)c(C)c1`, the call was inactive.

With `C[C@H]1C(=O)O[C@@H]2CCN3CC=C(COC(=O)[C@](C)(O)[C@]1(C)O)[C@H]23`, the molecule was called inactive.

As for `N#Cc1ccccn1`, the call was inactive. Next, `CC(=O)/C=C/c1ccccc1`: “inactive”. With `c1ccc2c(c1)CCCC2`, the molecule was called inactive.

For `N#Cc1cccc(C#N)c1`, the result was inactive.

Take `CN(C)C(=O)Nc1cccc(C(F)(F)F)c1`: the result was inactive. For the molecule `ClCCOCCCl`, the result was inactive. In the case of `CCSC(=O)N1CCCCCC1` it was “inactive”. Next, `CC(C)(C)C(=O)CCl`: “inactive”; `CNC(=O)O/N=C/C(C)(C)SC`: “inactive”.
